The results in this text go back to PubChem BioAssay (NCATS).

Assay [1] can be described thus: AP1 Signaling Pathway (AID 357; active = well fitted curve in either direction with a large enough effect, not every such curve was filed as active;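 also: ME-180 reporter cells stimulated with EGF at its EC50 level; % is scaled to controls: 0 for no effect and ±100 for the full control effect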). The following applies: ME-180 AP-1-bla reporter, EGF-induced, beta-lactamase ratio, 5 h; at 7.69 µM (top of the series) unless noted. Summed up:
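Beta-lactamase reporter under AP-1 response element, ME-180 background. Stimulus: EC50 EGF. Compound exposure 5 h, 37 °C. Detection: CCF4, 2.5 h RT, 460/530 nm. Values: AC50 from titration.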

For assay [2], the target named is Cytochrome P450 1A2 (Homo sapiens) (UniProt P05177). The assay can be described thus: p450-cyp1a2 (AID 410; calls by dose curve;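 also: -100% = full effect of reference inhibitor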). The method, boiled down: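 Luminescent readout of luciferin formed from Luciferin-ME by human CYP1A2; data normalized against complete inhibition by 57 uM furafylline. Enzyme 20nM, substrate 100uM at Km, 100mM KPO4 buffer, 60 min reaction at room temperature.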

Assay [3] is described as follows: NFAT Signaling Pathway (AID 444; active = well fitted curve in either direction with a large enough effect, not every such curve was filed as active;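 also: carbachol stimulus at about its EC50 of 1 µM final; % is scaled to controls: 0 for no effect and ±100 for the full control effect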). Particulars: Jurkat NFAT-bla M1, carbachol, beta-lactamase ratio, 5 h; at 7.69 µM (top of the series) unless noted. Summed up:
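Jurkat cells carrying an NFAT-driven β-lactamase reporter and co-transfected muscarinic M1 receptor were treated with compound plus carbachol (1 uM final, an EC50 level) for 5 h at 37 °C. CCF4 loading followed for 1 h at RT; 460/530 nm ratio gave %activity.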

Assay [4] in a line: Stat Signaling Pathway (AID 446; active = well fitted curve in either direction with a large enough effect, not every such curve was filed as active;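 also: ME-180 cervical cancer cells given 40 pM IL-6 alongside compound; SIE-controlled beta-lactamase reporter measured as 460/530 nm FRET emission ratio; % is scaled to controls: 0 for no effect and ±100 for the full control effect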). The following applies: ME-180 SIE beta-lactamase reporter, IL-6 stimulated, 5 h; at 7.69 µM (top of the series) unless noted. The method, boiled down: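 Reporter line: ME-180 cervical carcinoma, SIE-beta-lactamase. Treatment: compound with 40 pM IL-6, 5 hrs, 37 C, in low-serum OPTI-MEM with 10 mM HEPES pH 7.3. Detection: 460/530 nm fluorescence.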

The target of assay [5] is Glucocorticoid receptor (Homo sapiens) (UniProt P04150). The assay can be described thus: GR-GFP Redistribution (AID 450;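 active = compounds whose dose series gives a full or clear partial fitted curve of increased nuclear translocation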; also: potency is read from the fitted curve at half-maximal effect). The following applies: U2OS GR-GFP nuclear translocation, laser cytometry, 2 h.
The target is the same in assay [6]. The assay can be described thus: GR-EFC Redistribution (AID 451; calls by dose curve; also: potency is read from the fitted curve at half-maximal effect). The following applies: CHO-K1 GR-EFC translocation, beta-gal luminescence, 2 h. The method, boiled down: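 CHO-K1 cells stably expressing nuclear-localized β-gal enzyme acceptor and GR fused C-terminally to the enzyme donor fragment; ligand-driven nuclear translocation restores β-gal by complementation. Compounds titrated up to 46 uM final, 2 h at 37 °C; luminescence read.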

Assay [7] addresses Mitogen-activated protein kinase 10 (Mus musculus) (UniProt Q61831). The assay can be described thus: JNK3 AlphaScreen Assay (AID 530; active = well fitted curve in either direction with a large enough effect, not every such curve was filed as active;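 also: kinase came from lysate of stimulated human HepG2 cells; signal reports phosphorylation of biotinylated GST-cJun 1-79 at Ser73 with 10 µM ATP; % is scaled to controls: 0 for no effect and ±100 for the full control effect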). The method, boiled down: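 Inhibitors reduce antibody binding to phosphorylated biotin-cJun, lowering AlphaScreen luminescence. Lysates from HepG2 cells pre-activated by IL-1beta plus TNF-alpha supplied JNK3; compounds were titrated.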
For orientation: Alpha assays give light when donor and acceptor beads are brought close together.

The target of assay [8] is 3',5'-cyclic-AMP phosphodiesterase 4B (Homo sapiens) (UniProt Q07343). Kind of assay: qHTS Assay for Inhibitors of PDE-IV (AID 607; active = well fitted activation curve with a large enough effect in the main read-out, with a control signal flat, not every such curve was filed as active; also: % of control where 0% means no effect). The method, boiled down:
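Cell-based read-out of cAMP via a modified cyclic nucleotide-gated channel and membrane potential dye (535/590 nm) in HEK293 cells expressing PDE4 endogenously. Compounds tested up to 22.9 uM final; 100 uM RO 20-1724 reference.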
For orientation: In qHTS, concentration-response curves come from the screen itself.

The target of assay [9] is Guanine nucleotide-binding protein G(i) subunit alpha-1 (Homo sapiens) (UniProt P63096). The assay can be described thus: qHTS Assay for Inhibitors of RGS12 GoLoco Motif Activity (Green Fluorophore) (AID 879).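 Also: 0% = labeled peptide with Gαi1 and full inhibition = labeled peptide alone without protein; negative values mean loss of peptide binding seen as reduced polarization.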 Summed up:
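Fluorescence polarization assay: 50 nM Gαi1 with 10 nM FITC-labeled RGS12 GoLoco peptide in 10 mM Tris pH 7.5, 150 mM NaCl, 0.1 mM GDP, 0.05% NP40, 10 min at room temperature with compound.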

The target of assay [10] is Cytochrome P450 3A4 (Homo sapiens) (UniProt P08684). Kind of assay: qHTS Assay for Activators of Cytochrome P450 3A4 (AID 885). Also: nearly all actives have a fitted effect of over 65% in size. Summed up:
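Signal was normalized against complete inhibition by 57 uM ketoconazole. The reaction used 20nM CYP3A4 with 25uM Luciferin-PPXE, 10-min compound preincubation and a 60-min NADPH-supported step at RT.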

Assay [11] in a line: qHTS Assay for Identification of Small Molecule Antagonists for NFkB Signaling Pathway (AID 895; active = well fitted inhibition curve with a large enough effect in the signal ratio, with a control signal flat, not every such curve was filed as active; the % refers to the signal ratio; also: potency is read from the fitted curve at half-maximal effect). Summed up:
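NFkB-bla ME-180 cervical carcinoma cells with beta-lactamase reporter under NFkB response element; compounds added, then TNF alpha at 10 pM final (EC50), 5 h at 37 C. LiveBLAzer substrate 2 h, room temperature; emission 460/530 nm at 405 nm excitation.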

The target of assay [12] is Pyruvate kinase (Leishmania mexicana) (UniProt Q27686). The assay can be described thus: qHTS Validation Assay for Inhibitors of Leishmania Mexicana Pyruvate Kinase (AID 945).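 Also: 0% = DMSO only neutral control wells.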 Summed up:
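Eight-point qHTS titrations in triplicate, data normalized to DMSO neutral control. Reaction: 0.2 nM LmPYK E451W mutant, 0.5 mM PEP, 0.1 mM ADP, 7 mM MgCl2, pH 7.2, one hour at room temperature; luminescent ATP detection.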

The target of assay [13] is Pyruvate kinase PKM (Homo sapiens) (UniProt P14618). Kind of assay: qHTS Assay for Activators of Human Muscle Pyruvate Kinase (AID 954; active = well fitted curve in the direction sought with a large enough effect, not every such curve was filed as active;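 also: 0% = uninhibited enzyme and -100% = no enzyme or full thiadiazolimine inhibition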). The method, boiled down:
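Human PKM2 activity is measured as ATP generation, detected by luciferase-coupled luminescence. The enzyme (0.1 nM) acts on 0.5 mM PEP and 0.1 mM ADP for 1 h at ambient temperature; data are normalized to uninhibited and full-inhibition wells.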

Assay [14] concerns the target Alpha-galactosidase A (Homo sapiens) (UniProt P06280). Kind of assay: Counterscreen for Glucocerebrosidase Inhibitors: qHTS Assay for Human alpha-Galactosidase at pH 4.5 (AID 992). Also: 0% is about no effect. Summed up:
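Quantitative HTS: compounds tested from 0.7 nM up to 77 uM against 2 nM enzyme with 80 uM 4-MU alpha-D-galactopyranoside. The 20 min room-temperature reaction is stopped with 1M NaOH/1M glycine, pH 10.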
(Counterscreens check selectivity or assay interference.)

Assay [15] addresses alpha-glucosidase (Oryza sativa, rice) (UniProt Q653V4). Kind of assay: Counterscreen for Glucocerebrosidase Inhibitors: qHTS Assay for Rice alpha-Glucosidase at pH 5.0 (AID 997).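 Also: 0% = full activity with enzyme and -100% = basal without enzyme.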 The method, boiled down:
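Rice alpha-glucosidase (4 nM final) with 400 uM 4-methylumbelliferyl-alpha-D-glucopyranoside in citrate buffer pH 5.0, 20 min at room temperature, stopped at pH 10; fluorescence 365/440 nm, compounds 0.7 nM–77 uM, AC50 from Hill fits.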

A short description of assay [16]: qHTS Assay for Identification of Small Molecule Agonists for Thrombopoietin (TPO) Signaling Pathway (AID 917). Also: % is scaled to controls: 0 for no effect and ±100 for the full control effect. Summed up: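 We measured Glycoprotein IIb promoter–luciferase output in IL-3-starved Ba/F3 murine cells expressing the human TPO receptor after 24 hrs at 37 C with compounds and 26 pM TPO.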
The target in assay [17] is Muscarinic acetylcholine receptor M1 (Rattus norvegicus) (UniProt P08482). Kind of assay: qHTS Assay for Antagonists of Acetylcholine Muscarinic M1 Receptor: Measurement of IP-One Response (AID 944). Also: nearly all actives have a fitted effect of over 75% in size. The method, boiled down:
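M1-CHO (rat), 2000 cells/well, overnight recovery; cpd 10 min; carbachol EC80 (200 nM), 30 min, HEPES buffer + 50 mM LiCl pH 7.4; IP-One HTRF, Ex 337, Em 620/665 nm.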

SMILES strings stand for the structures. A number with no mark means an inactive call. Records with an inconclusive call do not appear. Active and inactive are the calls of the source. Unless noted, calls follow the shape of the dose curve; as a rule, active = well fitted curve in the direction sought with a large enough effect; inconclusive = small, poorly fitted or top-dose-only effect, or another doubt; inactive = no such curve, though single readings can be large; an effect the other way counts as inactive or inconclusive. A value given as a limit tells only on which side of the number the result lay.

Sequence of Cytochrome P450 1A2 (Homo sapiens) (P05177 whole entry, looked up): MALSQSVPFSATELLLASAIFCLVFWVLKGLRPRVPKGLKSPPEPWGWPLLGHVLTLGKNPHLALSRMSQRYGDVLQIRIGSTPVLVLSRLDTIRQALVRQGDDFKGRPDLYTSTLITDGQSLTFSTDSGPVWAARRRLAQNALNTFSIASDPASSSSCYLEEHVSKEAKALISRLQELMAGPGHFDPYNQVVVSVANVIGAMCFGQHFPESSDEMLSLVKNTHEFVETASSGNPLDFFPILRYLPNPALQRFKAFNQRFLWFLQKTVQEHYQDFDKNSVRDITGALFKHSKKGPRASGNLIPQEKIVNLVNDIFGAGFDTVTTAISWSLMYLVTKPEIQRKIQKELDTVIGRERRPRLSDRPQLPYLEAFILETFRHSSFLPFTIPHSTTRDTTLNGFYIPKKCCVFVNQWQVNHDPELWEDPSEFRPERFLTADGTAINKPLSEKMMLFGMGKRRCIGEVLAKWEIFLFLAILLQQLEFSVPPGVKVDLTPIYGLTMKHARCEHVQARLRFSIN
Sequence of 3',5'-cyclic-AMP phosphodiesterase 4B (Homo sapiens) (Q07343 whole entry, looked up): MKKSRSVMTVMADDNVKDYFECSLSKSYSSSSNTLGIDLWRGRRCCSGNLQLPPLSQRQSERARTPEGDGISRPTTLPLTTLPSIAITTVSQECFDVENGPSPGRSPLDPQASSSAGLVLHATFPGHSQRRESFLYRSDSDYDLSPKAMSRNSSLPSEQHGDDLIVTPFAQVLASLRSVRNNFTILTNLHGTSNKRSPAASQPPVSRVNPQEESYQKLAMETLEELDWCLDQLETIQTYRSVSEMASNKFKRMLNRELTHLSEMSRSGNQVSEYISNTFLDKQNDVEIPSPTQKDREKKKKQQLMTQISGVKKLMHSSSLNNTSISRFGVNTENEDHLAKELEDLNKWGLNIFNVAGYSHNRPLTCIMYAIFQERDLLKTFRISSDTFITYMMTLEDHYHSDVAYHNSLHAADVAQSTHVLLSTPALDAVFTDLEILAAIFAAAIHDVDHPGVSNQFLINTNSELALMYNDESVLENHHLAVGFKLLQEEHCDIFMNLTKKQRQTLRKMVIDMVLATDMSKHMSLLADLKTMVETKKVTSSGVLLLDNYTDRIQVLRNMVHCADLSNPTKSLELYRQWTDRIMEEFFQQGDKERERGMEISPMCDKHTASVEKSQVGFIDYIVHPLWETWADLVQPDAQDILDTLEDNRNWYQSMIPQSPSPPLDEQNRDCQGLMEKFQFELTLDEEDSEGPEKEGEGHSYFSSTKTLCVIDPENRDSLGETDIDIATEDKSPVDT
Sequence of Alpha-galactosidase A (Homo sapiens) (P06280 whole entry, looked up): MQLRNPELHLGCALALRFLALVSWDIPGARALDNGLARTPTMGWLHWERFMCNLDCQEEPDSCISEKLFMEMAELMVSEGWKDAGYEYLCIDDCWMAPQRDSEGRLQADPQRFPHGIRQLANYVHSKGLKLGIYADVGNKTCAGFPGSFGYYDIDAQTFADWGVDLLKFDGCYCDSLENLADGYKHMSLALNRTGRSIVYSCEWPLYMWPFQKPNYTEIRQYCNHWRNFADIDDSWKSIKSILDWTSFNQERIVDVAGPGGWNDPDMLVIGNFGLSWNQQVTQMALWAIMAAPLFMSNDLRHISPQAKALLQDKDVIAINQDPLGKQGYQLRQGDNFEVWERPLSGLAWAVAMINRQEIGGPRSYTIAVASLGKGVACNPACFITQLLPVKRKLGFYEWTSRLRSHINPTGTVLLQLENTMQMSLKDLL
Sequence of Pyruvate kinase PKM (Homo sapiens) (P14618 whole entry, looked up): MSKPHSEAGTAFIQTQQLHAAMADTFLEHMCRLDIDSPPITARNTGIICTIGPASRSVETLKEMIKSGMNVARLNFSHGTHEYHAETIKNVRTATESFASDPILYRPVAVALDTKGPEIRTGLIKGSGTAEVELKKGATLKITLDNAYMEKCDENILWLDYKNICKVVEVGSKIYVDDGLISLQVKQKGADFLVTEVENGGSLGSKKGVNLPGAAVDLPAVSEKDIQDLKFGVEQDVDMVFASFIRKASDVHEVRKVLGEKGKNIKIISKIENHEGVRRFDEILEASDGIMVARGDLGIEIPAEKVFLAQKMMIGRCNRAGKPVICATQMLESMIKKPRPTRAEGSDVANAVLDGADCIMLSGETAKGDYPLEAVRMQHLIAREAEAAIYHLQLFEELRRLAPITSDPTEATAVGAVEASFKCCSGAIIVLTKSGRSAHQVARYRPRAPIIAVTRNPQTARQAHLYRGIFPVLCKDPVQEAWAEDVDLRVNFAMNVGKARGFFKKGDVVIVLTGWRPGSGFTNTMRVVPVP
Sequence of Guanine nucleotide-binding protein G(i) subunit alpha-1 (Homo sapiens) (P63096 whole entry, looked up): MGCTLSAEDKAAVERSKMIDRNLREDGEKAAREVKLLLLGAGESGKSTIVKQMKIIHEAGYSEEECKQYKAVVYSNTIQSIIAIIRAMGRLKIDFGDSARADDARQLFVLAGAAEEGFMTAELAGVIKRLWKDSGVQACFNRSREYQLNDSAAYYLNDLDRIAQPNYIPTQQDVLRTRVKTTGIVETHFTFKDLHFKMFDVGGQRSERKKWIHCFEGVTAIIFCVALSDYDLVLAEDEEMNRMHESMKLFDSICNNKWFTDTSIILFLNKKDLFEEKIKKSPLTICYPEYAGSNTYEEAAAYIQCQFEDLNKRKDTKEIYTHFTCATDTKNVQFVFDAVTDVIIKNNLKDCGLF
Sequence of Muscarinic acetylcholine receptor M1 (Rattus norvegicus) (P08482 whole entry, looked up): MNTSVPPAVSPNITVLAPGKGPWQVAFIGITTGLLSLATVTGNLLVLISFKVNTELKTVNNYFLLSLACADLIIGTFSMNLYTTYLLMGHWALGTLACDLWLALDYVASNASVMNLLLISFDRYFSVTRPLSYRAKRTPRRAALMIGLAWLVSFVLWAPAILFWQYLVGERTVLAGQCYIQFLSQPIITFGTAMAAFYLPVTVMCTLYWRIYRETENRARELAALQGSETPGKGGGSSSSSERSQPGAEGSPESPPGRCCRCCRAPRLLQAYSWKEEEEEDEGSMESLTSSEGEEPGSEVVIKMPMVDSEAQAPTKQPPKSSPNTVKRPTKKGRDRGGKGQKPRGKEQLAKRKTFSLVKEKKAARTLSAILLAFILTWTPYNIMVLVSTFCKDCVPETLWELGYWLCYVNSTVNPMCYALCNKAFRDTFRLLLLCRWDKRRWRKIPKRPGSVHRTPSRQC
Sequence of Glucocorticoid receptor (Homo sapiens) (P04150 whole entry, looked up, the tested form may be a part): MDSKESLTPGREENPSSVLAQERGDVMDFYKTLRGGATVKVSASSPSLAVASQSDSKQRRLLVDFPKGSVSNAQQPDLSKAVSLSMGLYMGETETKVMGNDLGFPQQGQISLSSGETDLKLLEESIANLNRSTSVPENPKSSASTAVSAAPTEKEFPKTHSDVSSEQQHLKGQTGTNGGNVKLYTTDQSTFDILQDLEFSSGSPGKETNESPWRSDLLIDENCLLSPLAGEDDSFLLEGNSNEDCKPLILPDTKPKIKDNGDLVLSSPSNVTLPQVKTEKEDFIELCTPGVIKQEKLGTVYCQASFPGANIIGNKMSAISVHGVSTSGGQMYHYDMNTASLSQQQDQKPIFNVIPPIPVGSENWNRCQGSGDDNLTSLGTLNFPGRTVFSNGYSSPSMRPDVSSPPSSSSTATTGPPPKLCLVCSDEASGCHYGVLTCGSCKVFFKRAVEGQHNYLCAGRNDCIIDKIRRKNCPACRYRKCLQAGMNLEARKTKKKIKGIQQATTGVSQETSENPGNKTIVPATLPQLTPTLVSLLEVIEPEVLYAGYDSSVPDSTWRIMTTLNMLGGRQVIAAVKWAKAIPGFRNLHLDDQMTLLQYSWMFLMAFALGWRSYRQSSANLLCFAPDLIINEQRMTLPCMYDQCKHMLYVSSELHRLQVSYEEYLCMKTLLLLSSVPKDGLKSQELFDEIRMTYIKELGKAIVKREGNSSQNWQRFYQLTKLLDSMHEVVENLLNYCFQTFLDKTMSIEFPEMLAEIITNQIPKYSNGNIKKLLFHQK
Sequence of Pyruvate kinase (Leishmania mexicana) (Q27686 2-499 E452W): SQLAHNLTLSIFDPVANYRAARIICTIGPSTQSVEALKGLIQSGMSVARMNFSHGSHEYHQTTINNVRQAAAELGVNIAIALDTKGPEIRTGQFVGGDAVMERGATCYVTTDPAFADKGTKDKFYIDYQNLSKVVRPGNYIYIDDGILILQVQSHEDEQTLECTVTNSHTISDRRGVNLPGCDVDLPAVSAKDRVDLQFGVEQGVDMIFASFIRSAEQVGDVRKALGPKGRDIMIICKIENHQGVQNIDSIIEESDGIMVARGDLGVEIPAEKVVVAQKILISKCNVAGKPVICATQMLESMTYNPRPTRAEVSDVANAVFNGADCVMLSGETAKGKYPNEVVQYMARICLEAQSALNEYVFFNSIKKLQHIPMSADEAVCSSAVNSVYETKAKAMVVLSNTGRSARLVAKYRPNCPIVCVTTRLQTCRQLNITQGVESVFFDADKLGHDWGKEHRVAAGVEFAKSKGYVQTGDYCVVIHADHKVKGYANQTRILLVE
Sequence of Cytochrome P450 3A4 (Homo sapiens) (P08684 whole entry, looked up): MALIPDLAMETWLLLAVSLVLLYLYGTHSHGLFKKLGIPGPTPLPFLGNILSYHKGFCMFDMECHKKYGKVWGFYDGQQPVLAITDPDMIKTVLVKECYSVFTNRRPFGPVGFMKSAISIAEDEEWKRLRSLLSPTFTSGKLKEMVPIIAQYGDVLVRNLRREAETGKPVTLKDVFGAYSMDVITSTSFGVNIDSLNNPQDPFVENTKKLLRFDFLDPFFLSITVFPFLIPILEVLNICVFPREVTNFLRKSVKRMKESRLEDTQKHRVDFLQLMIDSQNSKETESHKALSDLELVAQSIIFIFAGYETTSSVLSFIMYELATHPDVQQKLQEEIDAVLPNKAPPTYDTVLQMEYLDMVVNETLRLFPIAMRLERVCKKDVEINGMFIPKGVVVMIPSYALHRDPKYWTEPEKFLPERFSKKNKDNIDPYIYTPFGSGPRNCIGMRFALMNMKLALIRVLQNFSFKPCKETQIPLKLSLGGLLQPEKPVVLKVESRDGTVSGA

For the compound `CN1CC[C@@]2(CCN3CCc4c(oc5ccccc45)[C@@H]3C2)N(C)C1=O`, the activity change, negative = inhibition is 18% [at 38 µM] in assay [1] and -21.7% [at 38 µM] in assay [3]. In addition, the Potency result in assay [2], in [7], in assay [8], in [10], in [11] and in assay [15] was “inactive” throughout. Also, the activity, negative = inhibition in assay [4] was -5.91% [at 38 µM]. Besides, the Potency in [5] and in [6] was more than 46 µM throughout. Moreover, the result in assay [9], in assay [12], in assay [13] and in [14] was inactive.
Turning to `NC(=O)C1=CN([C@@H]2O[C@@H](COP(=O)(O)OP(=O)(O)OC[C@@H]3O[C@H](n4cnc5c(N)ncnc54)[C@@H](OP(=O)(O)O)[C@@H]3O)[C@H](O)[C@@H]2O)C=CC1`, the activity change, negative = inhibition in [1] is 7.61% [at 38 µM]; in assay [3], 0.746% [at 38 µM]. The Potency entry in assay [2], in assay [7], in assay [8], in [11] and in assay [17] was “inactive” throughout. Also, in assay [4], the activity, negative = inhibition is -8.82% [at 38 µM]. Besides, the Potency in [5] and in assay [6] was more than 46 µM each time. Also, the compound was classed as inactive in assay [9], in assay [16], in assay [13] and in assay [14].
With `NC[C@H](O)C1CCCCCCC1`, the results for the activity change, negative = inhibition in assay [1] and in assay [3] were 3.98% [at 38 µM] and 4.63% [at 38 µM], respectively. For the same compound, the Potency result in assay [2], in assay [7], in assay [8] and in assay [17] was “inactive” each time. For the same compound, in [4], the activity, negative = inhibition was 14.7% [at 38 µM]. Also, the Potency in [5] and in assay [6] was more than 46 µM throughout. Further, the compound was called inactive in [9], in [16], in [12], in assay [13] and in assay [14].
For `CNC(=O)[C@@H]1O[C@@H](n2cnc3c(NCc4ccc(N)cc4)ncnc32)[C@@H](O)[C@H]1O`, the results for the activity change, negative = inhibition in [1] and in assay [3] were -7.83% [at 38 µM] and 4.77% [at 38 µM], respectively. The Potency entry in assay [2], in [7], in assay [8], in assay [10], in assay [17] and in assay [15] was “inactive” throughout. For the same compound, in assay [4], the activity, negative = inhibition was -2.42% [at 38 µM]. The Potency was more than 46 µM in assay [5], more than 46 µM in assay [6] and 12.6 µM (active) in [11]. The compound was classed as inactive in assay [9], in [16], in assay [13] and in assay [14].
On to `CCCCCCCCCCCCCCC/C=C\[C@H](O)[C@@H](NC(=O)CCCCCCCCCCCCC)OC` (tested in a mixture with another compound), for which the figures for the activity change, negative = inhibition in assay [1] and in [3] were 15.5% [at 38 µM] and 13% [at 38 µM], respectively. The Potency result in assay [2], in [7], in [8], in assay [17] and in assay [15] was “inactive” each time. For the same compound, the activity, negative = inhibition in assay [4] is -20.2% [at 38 µM]. Besides, the Potency in assay [5] and in [6] was more than 46 µM each time. In addition, the call in [9], in [16], in assay [12], in [13] and in assay [14] was inactive.
